This is a sample that favours compounds with a hit; in the whole collection about 1.2% have one here.
Six1-Eya2 inh: Six1/Eya2 interaction inhibition; Q15475+O00167; AlphaScreen GST-Six1/His-Eya2 binding, biochemical; hits give low values; activity change, % (test concentration not listed); 360,000 compounds, 0.56% hits; AID 651725; in the data active = activity change below about -65%; inconclusive = mostly about -30% to -63%
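Homogeneous AlphaScreen proximity assay pairing GST-Six1 with His-tagged Eya2 (added as 5X mix: 250 nM and 500 nM) in 50 mM Tris pH 8.0, 300 mM NaCl, 1 mM TCEP. Glutathione donor and nickel acceptor beads; 1 h, 37 °C, dark.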
L3MBTL1 inh: blocks human L3MBTL1 | AID 485360 | AlphaScreen L3MBTL1–H3K9me1 peptide binding | Potency, µM (highest dose often 57.1 µM), inactives show at the top dose activity, negative = inhibition, most hits filed as inhibitors | 230,000 compounds, 0.66% hits; note: potency is the fitted concentration of half-maximal effect; nearly all actives have a fitted effect of over 60% in size
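First, the protein-peptide complex forms for 30 min at room temperature (L3MBTL1 50 nM, biotinylated H3K9me1 peptide 75 nM). Next, compounds are pin-transferred and incubated 30 min. Finally, AlphaScreen beads are added and read after 30 min.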
CtBP-E1A inh: inhibitors of CtBP/E1A interaction; AID 651724; AlphaScreen GST-E1A/His-CtBP binding, 1536-well; hits give low values; 340,000 compounds, 0.49% hits; activity change, % (test concentration not listed); in the data active = activity change below about -65%; inconclusive = mostly about -30% to -63%
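In 5 uL wells, 23 nL compound meets equimolar GST-E1A and His-CtBP (5X stock 125 nM each) for 2 h, 37 °C. Beads (5X, 50 ug/mL) then 1 h, 37 °C, dark.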
Eya2 phos inh: blocks the phosphatase activity of human Eya2 | O00167 | recombinant Eya2, OMFP fluorescence dephosphorylation (OMFP is methylfluorescein phosphate) | Potency, µM (highest dose often 76.9 µM), for inactives: top-dose activity, negative = inhibition, usual class: inhibitors | 330,000 compounds, 0.006% hits; note: potency is the fitted concentration of half-maximal effect
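Eya2 protein (added as 0.2 uM solution) was preincubated with compound for 10 min at ambient temperature in 50 mM HEPES pH 7.5, 50 mM NaCl, 5 uM MgCl2, 0.05% BSA, 1 mM DTT. OMFP (added at 50 uM) then reacted 10 min; fluorescence read at 485/525 nm.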
uPA generation: inhibitors of cell surface uPA generation. Potency, µM (highest dose often 38.3 µM), inactives show at the top dose activity change, negative = inhibition, most hits filed as inhibitors. cell surface uPA generation assay, qHTS. 330,000 compounds, 0.31% hits; active = well fitted inhibition curve with a large enough effect; inconclusive = small, poorly fitted or top-dose-only effect; inactive = no such curve, though single readings can be large or run the other way; tested in mouse RAW 264.7 cells; note: potency is the fitted concentration of half-maximal effect; nearly all actives have a fitted effect of over 55% in size
USP2a inh: inhibitors of human ubiquitin-specific protease USP2a. 330,000 compounds, 0.01% hits. O75604. Potency, µM (doses to about 38.3 µM), for inactives: at the highest dose activity change, negative = inhibition, hits mostly inhibitors. USP2 core, Ub-CHOP2 coupled fluorogenic reporter, 485/531;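 note: potency is the fitted concentration of half-maximal effect; plate controls were DMSO wells for no effect and full inhibition by NEM control for full effect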
Target sequence (O75604 whole entry, looked up): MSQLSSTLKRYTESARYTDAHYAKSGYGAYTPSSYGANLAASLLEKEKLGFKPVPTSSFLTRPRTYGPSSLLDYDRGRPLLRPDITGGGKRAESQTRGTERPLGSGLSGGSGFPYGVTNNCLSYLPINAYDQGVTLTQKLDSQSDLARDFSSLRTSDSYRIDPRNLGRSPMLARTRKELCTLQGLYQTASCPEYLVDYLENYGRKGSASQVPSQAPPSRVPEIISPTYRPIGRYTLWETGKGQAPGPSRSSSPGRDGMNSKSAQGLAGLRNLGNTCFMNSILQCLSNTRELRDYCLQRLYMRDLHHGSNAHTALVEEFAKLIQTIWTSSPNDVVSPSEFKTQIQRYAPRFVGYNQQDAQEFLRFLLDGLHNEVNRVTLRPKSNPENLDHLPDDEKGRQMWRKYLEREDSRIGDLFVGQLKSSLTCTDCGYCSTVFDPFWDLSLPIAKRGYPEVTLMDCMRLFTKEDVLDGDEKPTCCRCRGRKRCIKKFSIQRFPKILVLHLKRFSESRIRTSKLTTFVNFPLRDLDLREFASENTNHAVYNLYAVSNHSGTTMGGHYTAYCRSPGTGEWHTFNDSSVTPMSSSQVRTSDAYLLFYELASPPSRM
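USP2 core (10nM final) preincubated 30min RT with compound in 20mM Tris-HCl pH 8.0, 2mM CaCl2, 2mM beta-mercaptoethanol, 0.05% CHAPS; 25nM Ub-CHOP2 plus 25nM reporter substrate added, fluorescence (Ex485/Em531) read after 60min.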
Starred values were filed as active, the others as inactive; [ ] = dose if it differs, or a comment. Unless noted, calls come from the whole dose curve; as a rule, active = well fitted curve in the direction sought with a large enough effect; inconclusive = small, poorly fitted or top-dose-only effect, or another doubt; inactive = no such curve, though single readings can be large; an effect the other way counts as inactive or inconclusive. Unless noted, % is set by controls: 0 for no effect and ±100 for the full control effect.

For O=C(N/N=C\c1ccccc1OCc1ccccc1)c1ccco1 the results were Six1-Eya2 inh inconclusive, L3MBTL1 inh 0%, CtBP-E1A inh inconclusive, Eya2 phos inh 2%, uPA generation -20% and USP2a inh 1%.
Screening COc1cc(CNC(=O)Nc2nnc([C@@H]3C[C@H](O)[C@@H](CO)O3)s2)cc(OC)c1OC returned Six1-Eya2 inh 2 and CtBP-E1A inh 6.
For CCN(C(=O)COC(=O)Cc1coc2cc(C)ccc12)c1c(N)n(Cc2ccccc2)c(=O)[nH]c1=O the results were Six1-Eya2 inh 3, L3MBTL1 inh -3%, CtBP-E1A inh -11, Eya2 phos inh -2%, uPA generation -12% and USP2a inh 1%.
N#Cc1c(=O)c2nc(NCc3ccccc3)ncc2n2ccccc12 was read as Six1-Eya2 inh -66*, CtBP-E1A inh inconclusive, Eya2 phos inh 4%, uPA generation -5% and USP2a inh -1%.
For O=C(/C=C/c1ccco1)Nc1ccc2nc3n(c(=O)c2c1)CCCC3 the results were Six1-Eya2 inh -19, CtBP-E1A inh -2, Eya2 phos inh -4%, uPA generation 2µM* and USP2a inh -1%.
`CCCC(=O)Nc1ccc2c(c1)nc(CN1CCN(C(=O)OCC)CC1)n2CC` gave Six1-Eya2 inh 0, CtBP-E1A inh 8, Eya2 phos inh inconclusive, uPA generation 3.5µM* and USP2a inh 2%.
C=CCNC(=O)c1sc(-c2ccccc2)nc1C was read as Six1-Eya2 inh 1, L3MBTL1 inh 7%, CtBP-E1A inh -9, Eya2 phos inh 15%, uPA generation 0% and USP2a inh -2%.
For CCn1c(CSc2ncccn2)nnc1SCC(=O)N1CCCCC1 the results were Six1-Eya2 inh 7, L3MBTL1 inh -1%, CtBP-E1A inh -18, Eya2 phos inh 6%, uPA generation 2% and USP2a inh -1%.
S=c1[nH]nc(-c2ccccn2)n1/N=C/c1ccc(Br)s1 was read as Six1-Eya2 inh -77*, L3MBTL1 inh 28µM*, CtBP-E1A inh 7, Eya2 phos inh -2%, uPA generation 4% and USP2a inh 0%.
Screening O=[N+]([O-])c1ccc(N=Nc2ccc(O)c3ccccc23)cc1 returned Six1-Eya2 inh inconclusive, CtBP-E1A inh -70* and uPA generation -5%.
For CN(Cc1cnn(Cc2ccccc2)c1)C(=O)c1cccc(S(=O)(=O)N2CCOCC2)c1 the results were Six1-Eya2 inh 4, L3MBTL1 inh 7%, CtBP-E1A inh 11, Eya2 phos inh -5%, uPA generation 6.3µM* and USP2a inh 1%.
For Cc1cc([N+](=O)[O-])cc(/C=N/n2c(C)nc3ccccc3c2=O)c1O the results were Six1-Eya2 inh inconclusive, L3MBTL1 inh inconclusive, CtBP-E1A inh -86*, Eya2 phos inh 1%, uPA generation -1% and USP2a inh 5%.
CN(C)C(=O)CCc1ccc2c3c([nH]c2c1)[C@]1(CCC2CCCC2)[C@@H](C(=O)N2CCOCC2)C[C@H](CC(=O)NCCCn2ccnc2)C(=O)N1CC3 was read as Six1-Eya2 inh 4, L3MBTL1 inh -4%, CtBP-E1A inh -8, Eya2 phos inh 5%, uPA generation 4% and USP2a inh -1%.
Screening COc1cccc(OC)c1C(=O)OCC(=O)Nc1ccc(OC(F)(F)F)cc1 returned Six1-Eya2 inh 1, CtBP-E1A inh 4, Eya2 phos inh -40%, uPA generation 0% and USP2a inh 0%.
O=c1cc(-c2ccc(O)c(O)c2)oc2c1ccc1ccccc12 was read as Six1-Eya2 inh inconclusive, L3MBTL1 inh -10%, CtBP-E1A inh inconclusive, Eya2 phos inh -9%, uPA generation 2.5µM* and USP2a inh 3%.
`O=C1CN(S(=O)(=O)c2ccc(F)cc2)CCN1` gave Six1-Eya2 inh 2, L3MBTL1 inh 0%, CtBP-E1A inh 0, Eya2 phos inh -10%, uPA generation 4% and USP2a inh -1%.
CCCCNC(=O)c1cccc(S(=O)(=O)N2CC3(C)CC2CC(C)(C)C3)c1 (centres undefined) was read as Six1-Eya2 inh -2, L3MBTL1 inh 6%, CtBP-E1A inh 3, Eya2 phos inh 6%, uPA generation 2.2µM* and USP2a inh -3%.
`O=c1c2ccccc2oc2ccc(NCCCn3ccnc3)cc12` gave Six1-Eya2 inh -18, L3MBTL1 inh -8%, CtBP-E1A inh -22, Eya2 phos inh -9%, uPA generation 4.5µM* and USP2a inh 6%.
`CC(NC(=O)/C(C#N)=C/c1ccco1)c1ccccc1` (centres undefined) gave Six1-Eya2 inh 9, CtBP-E1A inh 7, Eya2 phos inh 9%, uPA generation 1% and USP2a inh 2%.
`CN1CCN(C2CN(C3CCCC3)S(=O)(=O)C2)CC1` (centres undefined) gave Six1-Eya2 inh 13 and CtBP-E1A inh -12.
`O=C1c2ccccc2S(=O)(=O)c2cc(N3CCOCC3)ccc21` gave Six1-Eya2 inh 2, CtBP-E1A inh 2 and uPA generation 2.5µM*.
O=C(CCS(=O)(=O)c1ccc(F)cc1)Nc1nnc(-c2cccs2)o1 was read as Six1-Eya2 inh -12, L3MBTL1 inh -19%, CtBP-E1A inh 0, Eya2 phos inh 26%, uPA generation 10µM* and USP2a inh 0%.
CCNc1ccc(Br)cc(C(=O)/C=C/c2ccc3c(c2)OCO3)c1=O was read as Six1-Eya2 inh -5, L3MBTL1 inh 20µM*, CtBP-E1A inh -2, Eya2 phos inh 1%, uPA generation 2% and USP2a inh 6%.
`NC(=O)CCCn1c(C(=O)c2cc(Cl)c(N)c(Cl)c2)c2ccc([N+](=O)[O-])cc2[n+]1[O-]` gave Six1-Eya2 inh -20, L3MBTL1 inh -1%, CtBP-E1A inh -10, Eya2 phos inh -1%, uPA generation 3.2µM* and USP2a inh 1%.
`Cc1ccc(C)c(NC(=O)c2cnn3ccccc23)c1` gave Six1-Eya2 inh -4, CtBP-E1A inh 3, Eya2 phos inh -16%, uPA generation 11µM* and USP2a inh 2%.
For Cc1cc(C(=O)CN2C(=O)CN(C)C2=O)c(C)n1-c1cccc(S(=O)(=O)N2CCOCC2)c1 the results were Six1-Eya2 inh -2, L3MBTL1 inh 2%, Eya2 phos inh 6%, uPA generation -10% and USP2a inh 3%.
For Cc1cc(C)c(S(=O)(=O)/N=C2\C=C(NS(=O)(=O)c3ccccc3)C(=O)c3ccccc32)c(C)c1 the results were Six1-Eya2 inh 4, CtBP-E1A inh -2, Eya2 phos inh -9%, uPA generation 4% and USP2a inh 1%.
Screening CCNc1nc(NCC)n2c(SCC(=O)Nc3ccc(C)c(C)c3)nnc2n1 returned Six1-Eya2 inh -4, L3MBTL1 inh 28µM*, CtBP-E1A inh -4, Eya2 phos inh -31%, uPA generation 0% and USP2a inh -2%.
N#Cc1c(N2CCN(c3ccc(F)cc3)CC2)nc(N)c2c(N)nc3c(c12)CC(=O)N3C1CC1 was read as Six1-Eya2 inh -82*, L3MBTL1 inh inconclusive, CtBP-E1A inh -78*, Eya2 phos inh 0%, uPA generation 1% and USP2a inh 1%.
